A selection: hits, their analogues and other compounds. The true share with any hit is near 2%.
PG9 Ab binder: small molecules binding HIV-1 gp120 antibody PG9 | TR-FRET gp120-PG9 antibody binding | inhibition, % at 6.7 µM | 0.43% of 360,000 active | AID 624416; in the data active means inhibition above about 8.5%
ABCB6 inh 2: blocks the human ABCB6 transporter | AID 602162 | fluorescence ratio to DMSO, % at 10 µM | Q9NP58 | K562-ABCB6 porphyrin accumulation, flow cytometry, 1 h; stronger effect = lower value | 0.19% of 360,000 active;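 active means fluorescence ratio to DMSO below 75%, the collection mean minus 3 SD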;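 further: signal is porphyrin accumulated inside mitochondria; lower ratio means ABCB6 inhibition with less porphyrin fluorescence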
Target sequence (Q9NP58 whole entry, looked up): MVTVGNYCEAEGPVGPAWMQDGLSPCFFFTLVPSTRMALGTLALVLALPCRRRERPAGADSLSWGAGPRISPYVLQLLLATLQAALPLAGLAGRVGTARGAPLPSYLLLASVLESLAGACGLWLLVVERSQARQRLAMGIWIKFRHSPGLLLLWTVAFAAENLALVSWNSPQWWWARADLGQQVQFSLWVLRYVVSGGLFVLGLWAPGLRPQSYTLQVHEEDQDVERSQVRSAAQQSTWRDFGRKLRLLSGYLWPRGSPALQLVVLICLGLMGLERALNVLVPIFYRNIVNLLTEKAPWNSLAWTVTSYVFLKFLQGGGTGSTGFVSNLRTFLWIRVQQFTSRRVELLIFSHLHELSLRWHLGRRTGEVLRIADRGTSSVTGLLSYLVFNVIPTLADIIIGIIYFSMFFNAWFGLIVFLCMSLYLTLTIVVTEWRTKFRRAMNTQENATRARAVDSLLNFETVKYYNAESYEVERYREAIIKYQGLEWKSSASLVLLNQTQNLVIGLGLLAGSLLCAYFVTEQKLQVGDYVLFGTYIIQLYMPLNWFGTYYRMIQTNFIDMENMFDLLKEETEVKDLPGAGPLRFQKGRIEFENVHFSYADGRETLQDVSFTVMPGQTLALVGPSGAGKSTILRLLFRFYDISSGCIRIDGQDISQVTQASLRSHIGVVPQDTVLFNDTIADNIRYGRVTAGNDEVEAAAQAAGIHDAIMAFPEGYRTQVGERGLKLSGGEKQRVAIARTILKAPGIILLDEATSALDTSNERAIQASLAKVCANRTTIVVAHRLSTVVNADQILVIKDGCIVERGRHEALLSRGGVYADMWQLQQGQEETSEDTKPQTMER
Exocytosis inh: lytic granule exocytosis inhibition; 0.66% of 360,000 active; TALL-104 LAMP-1 surface exposure, flow cytometry; cells stimulated with thapsigargin and PMA; inhibition, % at 10 µM;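 active means inhibition above about 55%, limit read from the data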
Rev-erbA mod: modulators of human Rev-erb alpha DNA binding | 0.79% of 370,000 active | AID 1259318 | Rev-erbα–FITC-DNA binding, fluorescence polarization, 90 min | P20393 | activity, % at 10 µM;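 active means activity above about 14%, limit read from the data; passing the limit was not always enough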
VLA-4 inh: inhibition in a human VLA-4 binding assay. inhibition, % (about 7 µM as worked out from the volumes in the protocol). P13612. VLA-4 expressing cells, ligand binding flow cytometry. AID 2557. 0.2% of 330,000 active; in the data active means inhibition above about 50%
PG9 bind confirm: confirmation of small molecules binding HIV-1 gp120 antibody PG9 | TR-FRET PG9 antibody binding, biochemical | inhibition, % at 6.7 µM | 90% of 1,500 active | shares compounds with PG9 Ab binder; in the data active means inhibition above about 9%
PGV04 counter: PGV04 control antibody binding, counter-screen; TR-FRET PGV04 antibody-gp120 binding, biochemical; 95% of 1,500 active; inhibition, % at 6.7 µM; shares compounds with PG9 Ab binder; in the data active means inhibition above about 9.5%
PG9 binder DR: small molecules binding HIV-1 gp120 antibody PG9 | shares compounds with PG9 Ab binder | TR-FRET PG9 antibody-gp120 binding inhibition | IC50, µM | 95 tested, under 10 active | AID 651848; in the data active means IC50 below about 10 µM
PGV04 binding DR: PGV04 binding, dose response counter-screen; IC50, µM; TR-FRET binding to control antibody PGV04; shares compounds with PG9 Ab binder; 20% of 95 active
PG126 binding DR: binds control antibody PG126 in PG9 counter-screen. TR-FRET binding to antibody PG126, counterscreen. shares compounds with PG9 Ab binder. 20% of 95 active. IC50, µM
A number is an active result. Unless noted, no stated cut-off is given here; in the data, active means IC50 below about 9 µM; inactive means the rest.

`COCCN(C(=O)c1ccc(-c2ccc(Cl)cc2)o1)c1c(N)n(CC(C)C)c(=O)[nH]c1=O` gave PG9 Ab binder inactive, ABCB6 inh 2 inactive, Exocytosis inh inactive, Rev-erbA mod inactive and VLA-4 inh inactive.
For N#Cc1c(-c2ccco2)nc(SCC(=O)Nc2cccc(Cl)c2)[nH]c1=O the results were PG9 Ab binder 15, ABCB6 inh 2 inactive, Exocytosis inh inactive, Rev-erbA mod inactive, VLA-4 inh inactive, PG9 bind confirm 28 and PGV04 counter 32.
Cc1cc(C)c2c(N)c(C(=O)Nc3cccc(C)c3C)sc2n1 was read as PG9 Ab binder 8.9, ABCB6 inh 2 inactive, Exocytosis inh inactive, Rev-erbA mod inactive, VLA-4 inh inactive, PG9 bind confirm 46 and PGV04 counter 70.
COCCCNC(=O)C[C@H]1C[C@@]2(C(=O)OC)C(=C[C@H](C(C)C)O[C@@H]2C2CC2)N(Cc2ccc3c(c2)OCO3)C1=O was read as Rev-erbA mod inactive.
`O=C(CSc1nc2ccccc2c(=O)n1Cc1ccc(Cl)cc1)NCc1cccs1` gave PG9 Ab binder 16.6, ABCB6 inh 2 inactive, Exocytosis inh inactive, Rev-erbA mod inactive, VLA-4 inh inactive, PG9 bind confirm 21.1 and PGV04 counter 30.1.
CCOC(=O)Cn1c(=NC(=O)CC)sc2c(C)cc(C)cc21 was read as PG9 Ab binder 11, ABCB6 inh 2 inactive, Exocytosis inh inactive, Rev-erbA mod inactive, VLA-4 inh inactive, PG9 bind confirm 15 and PGV04 counter 23.
`COc1ccc(C(=O)Nc2cc(-c3ccc(C)cc3)no2)cc1` gave PG9 Ab binder 14, ABCB6 inh 2 inactive, Exocytosis inh inactive, Rev-erbA mod inactive, VLA-4 inh inactive, PG9 bind confirm 15 and PGV04 counter 18.
For CCCOc1ccc(C(CC(=O)O)NC(=O)c2sc3ccccc3c2Cl)cc1 (stereo not drawn) the results were PG9 Ab binder 11, ABCB6 inh 2 inactive, Exocytosis inh inactive, Rev-erbA mod inactive, VLA-4 inh inactive, PG9 bind confirm 15 and PGV04 counter 21.
Screening Cc1ccc(O)c(Nc2nc(-c3ccccc3)nc3ccccc23)c1 returned PG9 Ab binder inactive, ABCB6 inh 2 inactive, Exocytosis inh inactive, Rev-erbA mod inactive and VLA-4 inh inactive.
`COc1ccc(CN2C(NC(=O)OCc3ccccc3)=NC3=CC(C)(C)n4c(=O)n(-c5ccccc5)c(=O)n4C32)c(OC)c1` (stereo not drawn) gave Rev-erbA mod inactive.
CCOC(=O)C1CCCN(Cc2ccc(OCc3ccccc3)cc2)C1 (stereo not drawn) was read as PG9 Ab binder inactive, ABCB6 inh 2 inactive, Exocytosis inh inactive, Rev-erbA mod inactive and VLA-4 inh inactive.
Screening CCc1ccc(-c2cc(C(F)(F)F)n3nc(C(=O)Nc4c(C)nn(Cc5ccccc5C)c4C)cc3n2)s1 returned ABCB6 inh 2 inactive, Exocytosis inh inactive and VLA-4 inh inactive.
Screening COc1ccc(NC(=O)/C(C#N)=C/c2ccc(Br)o2)cc1 returned PG9 Ab binder inactive, ABCB6 inh 2 inactive, Exocytosis inh inactive, Rev-erbA mod inactive and VLA-4 inh inactive.
O=C(Nc1ccc2c(c1)OCO2)OC1CCC12CCC(c1ccccc1)CC2 (stereo not drawn) was read as Rev-erbA mod inactive.
Screening OCCC1CN(Cc2cccc(F)c2F)CCN1CCc1ccccc1 (stereo not drawn) returned PG9 Ab binder inactive, ABCB6 inh 2 inactive, Exocytosis inh inactive, Rev-erbA mod inactive and VLA-4 inh inactive.
`Cc1cc(N2C(=O)C(O)=C(C(=O)c3cc4ccccc4o3)C2c2cccs2)no1` (stereo not drawn) gave PG9 Ab binder 9.3, ABCB6 inh 2 inactive, Exocytosis inh inactive, Rev-erbA mod inactive, VLA-4 inh inactive, PG9 bind confirm 27.6 and PGV04 counter 46.1.
O=Cc1coc([B-](F)(F)F)c1 was read as PG9 Ab binder inactive and Rev-erbA mod inactive.
For CN(Cc1ccccc1)C(=O)OCc1cn(Cc2c(F)cccc2F)nn1 the results were Rev-erbA mod inactive.
CCOC(=O)c1[nH]c2ccc(OC)cc2c1NC(=S)N1CCN(c2cccc(Cl)c2)CC1 was read as PG9 Ab binder 54.5, ABCB6 inh 2 inactive, Exocytosis inh inactive, Rev-erbA mod inactive, VLA-4 inh inactive, PG9 bind confirm 16.1 and PGV04 counter 29.6.
For COCc1cc(C)n(CC(=O)Nc2ccc(Cl)cc2Cl)c(=O)c1C#N the results were PG9 Ab binder 8.8, ABCB6 inh 2 inactive, Exocytosis inh inactive, Rev-erbA mod inactive, VLA-4 inh inactive, PG9 bind confirm inactive, PGV04 counter inactive, PG9 binder DR inactive, PGV04 binding DR inactive and PG126 binding DR inactive.
Screening S=c1nc[nH]c2c1cnn2-c1ccccc1 returned PG9 Ab binder 17, ABCB6 inh 2 inactive, Exocytosis inh inactive, Rev-erbA mod inactive, VLA-4 inh inactive, PG9 bind confirm inactive, PGV04 counter inactive, PG9 binder DR inactive, PGV04 binding DR inactive and PG126 binding DR inactive.
Screening CCOC(=O)c1ccccc1NC(=O)/C=C/c1cc(OC)c(OC)c(OC)c1 returned PG9 Ab binder 22, ABCB6 inh 2 inactive, Exocytosis inh inactive, Rev-erbA mod inactive, VLA-4 inh inactive, PG9 bind confirm 19 and PGV04 counter 24.
`Cc1ccc(NC(=O)Cn2c(=O)c3cccn3c3ccccc32)cc1` gave PG9 Ab binder 21, ABCB6 inh 2 inactive, Exocytosis inh inactive, Rev-erbA mod inactive, VLA-4 inh inactive, PG9 bind confirm 19 and PGV04 counter 27.
Screening Cc1ccccc1Cn1ccc(NC(=O)c2cc3nc(-c4ccco4)cc(C(F)(F)F)n3n2)n1 returned PG9 Ab binder inactive, ABCB6 inh 2 inactive, Exocytosis inh inactive, Rev-erbA mod inactive and VLA-4 inh inactive.
`CCOC(=O)Cn1c(=NC(=O)CSC(C)=O)sc2cc(F)ccc21` gave PG9 Ab binder 40, ABCB6 inh 2 inactive, Exocytosis inh inactive, Rev-erbA mod inactive, VLA-4 inh inactive, PG9 bind confirm 69 and PGV04 counter 80.
CCOC(=O)/C(C#N)=C1/C=C(C)NC(c2ccccc2O)=N1 was read as PG9 Ab binder 24, ABCB6 inh 2 inactive, Exocytosis inh inactive, Rev-erbA mod inactive, VLA-4 inh inactive, PG9 bind confirm 27 and PGV04 counter 34.
For CC(=O)c1ccc(NC(=O)COc2ccccc2C(=O)Nc2ccc(C)cn2)cc1 the results were PG9 Ab binder 26.3, ABCB6 inh 2 inactive, Exocytosis inh inactive, Rev-erbA mod inactive, VLA-4 inh inactive, PG9 bind confirm 27.9 and PGV04 counter 42.1.
Screening CCOC(=O)[C@@]12CN(C(=O)OC(C)(C)C)CC=C1N(Cc1ccc(OC)cc1)C(=O)[C@H]2CC(=O)NCCC(C)C returned Rev-erbA mod inactive.
`CCCCCCCCN1C(=O)[C@@H](CC(=O)NCCCN2CCCC2=O)C[C@@]2(C(=O)OC)C1=C[C@H](C(C)C)O[C@@H]2C1CC1` gave Rev-erbA mod inactive.

High-throughput results: PubChem, several laboratories
